Screens as filed in PubChem BioAssay.
Tb PYK inh: T. brucei pyruvate kinase inhibition; Q57TT1; TbPYK enzyme, Kinase-Glo Plus ATP luminescence, 45 min; Potency, µM (doses to about 76.8 µM), without a hit: at the highest dose activity, negative = inhibition, most hits filed as inhibitors; hit rate 0.12% among 410,000; also: potency is read from the fitted curve at half-maximal effect; % is scaled to controls: 0 for no effect and ±100 for the full control effect; nearly all actives have a fitted effect of over 50% in size
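ADP (130 uM final) triggers the TbPYK reaction after compound addition; incubation is 45 min at room temperature. Kinase-Glo Plus is then added and luminescence imaged. Normalized data are fitted to concentration-effect curves.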
CHX counter: affects cycloheximide protein synthesis inhibition readout, counter-screen; cell reporter, cycloheximide protein synthesis inhibition counterscreen; max response, %; hit rate 12% among 300,000; AID 2314; in the data active = max response mostly above about 13%, no sharp cut-off; inactive = mostly below about 14%; also: read at 38.3 µM for the half of the compounds with a filed dose; 0% is about no effect
LmPK inh: inhibitors of Leishmania mexicana pyruvate kinase; purified LmPK, Kinase-Glo ATP luminescence, 1 h; Potency, µM (titrated, usually from 57.5 µM), for inactives: top-dose activity change, negative = inhibition, actives largely listed as inhibitors; hit rate 0.37% among 290,000; AID 1721; also: potency is read from the fitted curve at half-maximal effect; % is scaled to controls: 0 for no effect and ±100 for the full control effect
Target sequence (Q27686 whole entry, looked up): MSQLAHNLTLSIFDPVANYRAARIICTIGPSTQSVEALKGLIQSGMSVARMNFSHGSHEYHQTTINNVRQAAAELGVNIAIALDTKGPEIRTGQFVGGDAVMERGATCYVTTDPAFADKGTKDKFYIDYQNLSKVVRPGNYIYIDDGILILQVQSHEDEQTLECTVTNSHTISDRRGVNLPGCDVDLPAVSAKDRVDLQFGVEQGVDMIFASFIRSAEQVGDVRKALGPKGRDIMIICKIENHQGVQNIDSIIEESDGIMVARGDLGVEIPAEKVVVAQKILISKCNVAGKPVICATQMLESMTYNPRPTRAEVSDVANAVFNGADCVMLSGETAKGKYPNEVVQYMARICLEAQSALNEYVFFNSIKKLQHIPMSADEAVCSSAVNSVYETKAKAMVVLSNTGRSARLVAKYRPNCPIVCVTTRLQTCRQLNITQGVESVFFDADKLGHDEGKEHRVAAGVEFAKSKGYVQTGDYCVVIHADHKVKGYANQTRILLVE
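0.1 nM LmPK, 0.5 mM PEP, 0.1 mM ADP; 50 mM imidazole pH 7.2, 7 mM MgCl2, 50 mM KCl; 1 h RT. Kinase-Glo luminescence readout, normalized to no-enzyme (full inhibition) and uninhibited wells.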
Shiga toxin inh: blocks Shiga toxin action in Vero cells | inhibition, % at 38.7 µM | hit rate 9.2% among 290,000 | AID 2315 | Vero cells, Shiga toxin protein synthesis inhibition reporter; in the data active = inhibition mostly above about 28%, no sharp cut-off; inactive = mostly below about 43%; also: 0% is about no effect
RE007 growth inh: less growth of the S. pombe RE007 Vpr strain | S. pombe RE007 Vpr strain, BacTiter-Glo ATP luminescence, 24 h | Potency, µM (highest dose often 92.2 µM), for inactives: at the highest dose activity change, negative = less growth, hits mostly inhibitors | hit rate 0.21% among 360,000 | AID 651644; active = well fitted falling curve with a large enough effect; inconclusive = small, poorly fitted or top-dose-only effect; inactive = no such curve, though single readings can be large or run the other way; also: potency is read from the fitted curve at half-maximal effect; % is scaled to controls: 0 for no effect and ±100 for the full control effect; nearly all actives have a fitted effect of over 50% in size
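Fission yeast strain RE007, carrying one chromosomally integrated HIV-1 vpr copy, was seeded at OD 0.01 in PMG+AL medium with 23 nL pinned compound. After 24 h at 30 °C and 99% humidity, viability was read by BacTiter-Glo luminescence.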
Giardia FBPA inh: blocks Giardia fructose-bisphosphate aldolase activity | purified Giardia FBPA | Potency, µM (series often up to 59.6 µM), without a hit: at the top dose activity, negative = inhibition, hits mostly inhibitors | hit rate 0.71% among 290,000 | AID 2451; also: potency is read from the fitted curve at half-maximal effect; % is scaled to controls: 0 for no effect and ±100 for the full control effect; nearly all actives have a fitted effect of over 55% in size
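40 nM FBPA preincubated 10 min at RT with compound (up to 57.5 uM final), then substrate plus GAPDH/TPI/NAD/arsenate coupling and diaphorase/resazurin added. Fluorescence read after 20 min at RT, 525/598 nm.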
Starred values were filed as active, the others as inactive; ? = inconclusive; . = no result given; [ ] = dose if it differs, or a comment. Only a selection was taken, and hits are over-represented in it overall. Unless noted, calls follow the shape of the dose curve; as a rule, active = well fitted curve in the direction sought with a large enough effect; inconclusive = small, poorly fitted or top-dose-only effect, or another doubt; inactive = no such curve, though single readings can be large; an effect the other way counts as inactive or inconclusive.

SMILES	Tb PYK inh	CHX counter	LmPK inh	Shiga toxin inh	RE007 growth inh	Giardia FBPA inh
CN1CCCC2(CCN(S(=O)(=O)c3ccccc3)CC2)C1	0%	.	.	.	.	0%
COc1ccc(NS(=O)(=O)c2cc([N+](=O)[O-])ccc2N/N=C/c2c(C)[nH]c3ccccc23)cc1	-4%	.	.	.	2%	.
Cc1ccc(-c2nc3cc(N)ccc3o2)cc1Br	-1%	39*	0%	.	-1%	6%
O=C(NCc1ccco1)c1cc(-c2cccs2)on1	5%	55*	5%	121*	-7%	3%
CCOC(=O)N1CCN(Cc2nc(N)nc(Nc3ccc(Cl)cc3)n2)CC1	-2%	14*	7%	40	3%	-1%
COc1ccc(-c2c(C(=O)c3ccc(Br)cc3)[nH]c(N)c2C(=O)c2ccccc2)cc1OC	1%	.	.	.	-10%	.
CCCCNC(=O)c1cc2cc(CC)ccc2[nH]1	-26%	14*	4%	-4	10%	2%
O=C1NC(=S)S/C1=C\C=C\c1ccc([N+](=O)[O-])o1	-19%	80*	-13%	92*	40µM*	-20%
COc1ccc(NC(=O)CCCCC(=O)Nc2ccc(OC)cc2)cc1	-3%	1	0%	.	2%	5%
CO[C@H]1COC(=O)[C@H](C)NC(=O)[C@@H](C)COC(=O)C/C=C\[C@@H]1C	.	.	.	.	.	2%[12.9 µM]
CCOc1ccc(C2C(C(=O)c3ccco3)=C(O)C(=O)N2CCN2CCOCC2)cc1OCC (stereo not drawn)	2%	5	-3%	-4	9%	-21%
O=C(Nc1cccc(NC(=O)c2cccs2)c1)c1ccc(Br)cc1	-4%	2	9%	1	-6%	1%
Fc1ccccc1Cc1noc(CN2CCC(OCc3cccnc3)CC2)n1	2%	22*	2%	59*	-12%	0%
O=C(CSc1ccccc1C(=O)O)c1ccc(Cl)cc1	-9%	30*	11%	65*	6%	3%
COc1ccc(C2=NN(CN3C(=O)C(=O)c4ccccc43)C(c3ccc(C)cc3)C2)cc1 (stereo not drawn)	-11%	25*	8%	78*	?	-8%
COC(=O)c1ccc(NC(=O)c2cccc(OC)c2)cc1	?	57*	?	91*	?	-17%
CC(C)NC(=O)c1nc2ccccc2s1	-26%	24*	-6%	30*	-14%	8%
CC1(C(=O)NS(=O)(=O)C2CC2)CCCN(C(=O)c2cccnc2Oc2ccccc2)C1 (stereo not drawn)	-7%	.	.	.	-2%	.
CCOC(=O)C(NC(=O)CC)(Nc1ccccc1OC)C(F)(F)F (stereo not drawn)	-7%	17*	-1%	-3	12%	-7%
Cc1ccc(N=Cc2cccc(O)c2O)c(C)c1	.	25	-25%	37*	.	?
CCCn1c(=O)c(C(=O)N/N=C/c2ccc(F)cc2)c(O)c2ccccc21	-3%	-2	1%	2	22%	5%
COc1ccc(OC)c(CNc2ccc3c(c2)nc(C)n3C)c1	-2%	9.4*	-2%	32	-1%	-8%
CS(=O)c1ccccc1COC(=O)Nc1ccc(Cl)cc1 (stereo not drawn)	-6%	16*	6%	36	4%	2%
O=C(NCc1cccs1)c1ccc([N+](=O)[O-])cc1Cl	-5%	11*	0%	24	-26%	3%
Cn1c(Cc2ccccc2)n[nH]c1=S	0%	-3	1%	-6	-2%	-21%
SMILES	Tb PYK inh	CHX counter	LmPK inh	Shiga toxin inh	RE007 growth inh	Giardia FBPA inh
Cc1onc(-c2ccccc2Cl)c1C(=O)Nc1ccc(Br)cc1	4%	6	5%	-12	2%	8%
CCOc1cc(CNc2ccc3c(c2)OCCO3)cc(Br)c1OCC(N)=O	-13%	20*	5%	29	-4%	-4%
CC(C)(C)C(=O)OCc1nc(-c2ccc(Cl)cc2)cs1	-4%	59*	-8%	69*	-13%	-1%
CC/C(=N\N1CCCCCC1)c1c(O)n(-c2ccc(C)cc2)c(=O)[nH]c1=O	-2%	18*	-2%	-5	19%	-1%
Cc1ccc(/C=N/Nc2nc(C)cc(C)n2)cc1	6%	14*	-1%	57*	19%	?
COc1cc(OC)cc(C(=O)O/N=C(\N)c2cccc(C)c2)c1	4%	13	1%	44	-16%	12%
CN(CC(=O)Nc1ccccc1Br)C(=O)c1ccc(COc2ccccc2)cc1	-10%	19*	-7%	11	-13%	.
O=C(Nc1ccc(S(=O)(=O)NCCc2ccccc2)cc1)c1ccc(Br)o1	-3%	-1	-3%	-6	-4%	-6%
O=C1C2C3C=CC(C3)C2C(=O)N1/N=C/c1ccc(-c2ccccc2[N+](=O)[O-])o1 (stereo not drawn)	-10%	32*	-2%	66*	0%	?
COc1ccc(-c2noc(C3CCCN(C(=O)c4ccc(F)cc4)C3)n2)cc1 (stereo not drawn)	4%	26*	2%	71	-7%	-1%
O=C(Nc1cccc(Cl)c1)c1ccc(F)c(S(=O)(=O)NCc2ccc3c(c2)OCO3)c1	-21%	21*	3%	-1	4%	-7%
O=C(/C=C/Nc1ccccc1)c1ccc(Cl)cc1Cl	0%	42*	-12%	98*	-24%	5%
COC(=O)c1sccc1-c1ccc(C(=O)Nc2ccccc2)o1	-7%	78*	1%	75*	?	-4%
Cn1c(-c2nnn(-c3ccc(F)cc3)n2)cc2ccccc21	.	55*	-13%	65*	.	4%
Cc1cccc(C(=O)Nc2sc3c(c2C(=O)O)CCC3)c1	-6%	42*	-25%	103*	?	?
Cn1c(NC(=O)c2cc(-c3ccc4c(c3)OCO4)nc3ccccc23)cc(=O)n(C)c1=O	-5%	43*	-11%	31	-19%	-5%
Nc1cccc(-c2cn3ccsc3n2)c1	-7%	.	.	.	.	.
O=C(COc1ccccc1)NCCSCc1ccccc1Cl	0%	42*	6%	48*	-8%	4%
CN(C)c1c2ccccc2nc2c(F)c(F)c(F)c(F)c12	1%	33*	0%	57	-11%	-4%
O=C(CSCC(=O)Nc1nc(-c2ccc3c(c2)OCO3)cs1)Nc1nccs1	0%	-2	1%	6	9%	-7%
CC(=O)Nc1ccc(NC(=O)C2CC(=O)N(c3cccc(C)c3C)C2)cc1 (stereo not drawn)	-12%	7	1%	23	1%	1%
COc1cc(CO)ccc1OCc1ccc(Cl)nc1	2%	51*	-6%	149*	0%	-5%
Cc1cccc(C)c1N(CCCc1cccnc1)C(=O)[C@@H](C)N	-4%	.	.	.	.	.
Cc1ccc(NC(=O)CSc2nc3ccccc3nc2N2CCCC2)cc1	-3%	21*	-8%	33*	-11%	10%
